Experimental data taken from the supplement of paper PMC10849652.
The full data set covers some 7,900 targets. This sample favours those with a hit. About 0.6% of all pairs of compound and target were hits.

Assays:
Assay in all cases: log2 fold change, soluble protein after heating vs DMSO (PISA); higher = thermal stabilisation; K562 cells, 10 uM, 30 min; active = over 0.2 and 3.5 SD of the protein, either way, in both replicates (recomputed)
[1] = compound: CC[C@@H]1C(=O)N(C)c2cnc(Nc3ccc(C(=O)NC4CCN(C)CC4)cc3OC)nc2N1C1CCCC1
In short: (§1)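 For each measurement, 10 μM compound was applied for 30 min to K562 cells at 2×10^6 cells/mL. Aliquots were heated for 3 min across 48°C-58°C, pooled, and extracted in PBS with 0.5% NP-40 at 4°C; the supernatant after 21,000xg for 90 min was soluble protein. This was quantified by TMTpro 16plex LC-MS/MS with channel sums equalised, and thermal stability was reported relative to control samples from duplicates, on a log2 fold-change scale.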

volasertib = compound: CC[C@@H]1C(=O)N(C)c2cnc(Nc3ccc(C(=O)N[C@H]4CC[C@H](N5CCN(CC6CC6)CC5)CC4)cc3OC)nc2N1C(C)C [volasertib]
In short: as §1

[2] = compound: CC[C@H](C)N1C=C(C2=C(C=C(C=C21)C3=CN=C(C=C3)N4CCNCC4)C(=O)NCC5=C(C=C(NC5=O)C)C)C
In short: as §1

epoxomicin = compound: CC[C@H](C)[C@@H](C(=O)N[C@@H]([C@@H](C)O)C(=O)N[C@@H](CC(C)C)C(=O)[C@]1(CO1)C)NC(=O)[C@H]([C@@H](C)CC)N(C)C(=O)C [epoxomicin]
In short: as §1

[3] = compound: CCn1c(C(=O)N(C2CC2)C2CC2)cc2c3c(ncn3C)c(Nc3cc(C)n(C)n3)nc21
In short: as §1

[4] = compound: CCn1cc(-c2ccnc3[nH]c(-c4cccc(CN(C)C)c4)cc23)c(-c2ccc(NC(=O)N(C)C)cc2)n1
In short: as §1

[5] = compound: CN(C)CC(=O)Nc1ccc2[nH]c(=O)c3ccccc3c2c1
In short: as §1

rosiglitazone = compound: CN(CCOC1=CC=C(C=C1)C[C@H]2C(=O)NC(=O)S2)C3=CC=CC=N3 (racemic) [rosiglitazone]
In short: as §1

[6] = compound: CN1C2=C(C3=C1C(=O)N(N=C3)CC4=CC(=CC=C4)N)SC(=C2)S(=O)C
In short: as §1

[7] = compound: CN1CCC(CNc2ccc3ncc(-c4cccc(OC(F)(F)F)c4)n3n2)CC1
In short: as §1

saracatinib = compound: CN1CCN(CCOc2cc(OC3CCOCC3)c3c(Nc4c(Cl)ccc5c4OCO5)ncnc3c2)CC1 [saracatinib]
In short: as §1

sotrastaurin = compound: CN1CCN(c2nc(C3=C(c4c[nH]c5ccccc45)C(=O)NC3=O)c3ccccc3n2)CC1 [sotrastaurin]
In short: as §1

alvocidib = compound: CN1CC[C@H](c2c(O)cc(O)c3c(=O)cc(-c4ccccc4Cl)oc23)[C@H](O)C1 [alvocidib]
In short: as §1

Tubastatin A = compound: CN1CCc2c(c3ccccc3n2Cc2ccc(C(=O)NO)cc2)C1 [Tubastatin A]
In short: as §1

[8] = compound: CNC(=O)C1=CC=CC=C1NC2=NC(=NC=C2Cl)NC3=C(C=C(C=C3)N4CCOCC4)OC
In short: as §1

defactinib = compound: CNC(=O)c1ccc(Nc2ncc(C(F)(F)F)c(NCc3nccnc3N(C)S(C)(=O)=O)n2)cc1 [defactinib]
In short: as §1

rucaparib = compound: CNCc1ccc(-c2[nH]c3cc(F)cc4c3c2CCNC4=O)cc1 [rucaparib]
In short: as §1

[9] = compound: CNc1nc(-c2ccc3c(N)n[nH]c3c2)cc(N2C[C@@H](C(=O)NC3CCCCC3)CC[C@H]2C)n1
In short: as §1

encorafenib = compound: COC(=O)N[C@@H](C)CNc1nccc(-c2cn(C(C)C)nc2-c2cc(Cl)cc(NS(C)(=O)=O)c2F)n1 [encorafenib]
In short: as §1

[10] = compound: COC(=O)[C@H](CCSC)NC(=O)C1=C(C=C(C=C1)NC[C@H](CS)N)C2=CC=CC=C2
In short: as §1

Measured: log2 fold change

GLS (UniProt O94925)
Sequence of UniProt O94925 (O94925 whole entry, looked up): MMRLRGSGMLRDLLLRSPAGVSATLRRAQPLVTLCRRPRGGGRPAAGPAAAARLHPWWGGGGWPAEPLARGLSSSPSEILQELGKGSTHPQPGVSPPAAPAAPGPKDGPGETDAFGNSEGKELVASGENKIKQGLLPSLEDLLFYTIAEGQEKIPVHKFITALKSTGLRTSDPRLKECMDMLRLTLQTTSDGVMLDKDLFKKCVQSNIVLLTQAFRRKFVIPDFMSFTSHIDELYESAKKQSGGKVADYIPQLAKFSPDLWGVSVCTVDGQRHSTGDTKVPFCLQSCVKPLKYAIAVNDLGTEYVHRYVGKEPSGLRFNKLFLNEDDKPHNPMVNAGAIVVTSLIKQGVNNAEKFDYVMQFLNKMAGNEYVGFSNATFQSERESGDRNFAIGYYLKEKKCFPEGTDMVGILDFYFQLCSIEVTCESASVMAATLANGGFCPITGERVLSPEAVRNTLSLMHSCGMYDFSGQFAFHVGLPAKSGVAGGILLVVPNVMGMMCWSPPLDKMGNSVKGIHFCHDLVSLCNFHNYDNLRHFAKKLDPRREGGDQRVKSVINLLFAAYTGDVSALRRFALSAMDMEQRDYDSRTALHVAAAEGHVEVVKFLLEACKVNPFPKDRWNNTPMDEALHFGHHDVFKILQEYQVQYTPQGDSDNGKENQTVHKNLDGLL
active: volasertib -0.366
inactive: [1] -0.271 | [2] 0.142 | epoxomicin 0.151 | [3] -0.026 | [4] -0.051 | [5] 0.103 | rosiglitazone 0.085 | [6] -0.085 | [7] -0.241 | saracatinib 0.039 | sotrastaurin -0.023 | alvocidib -0.147 | Tubastatin A 0.021 | [8] -0.031 | defactinib -0.167 | rucaparib 0.002 | [9] -0.092 | encorafenib 0.017 | [10] -0.093

GTF2E2 (UniProt P29084)
Sequence of UniProt P29084 (P29084 whole entry, looked up): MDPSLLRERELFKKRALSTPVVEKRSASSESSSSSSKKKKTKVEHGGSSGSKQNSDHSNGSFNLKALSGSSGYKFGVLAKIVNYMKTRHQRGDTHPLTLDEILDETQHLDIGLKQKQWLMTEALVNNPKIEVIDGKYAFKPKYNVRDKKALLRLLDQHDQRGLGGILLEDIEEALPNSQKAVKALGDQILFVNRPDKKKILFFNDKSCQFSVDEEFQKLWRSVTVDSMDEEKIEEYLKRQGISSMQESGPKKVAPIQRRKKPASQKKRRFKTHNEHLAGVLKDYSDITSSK
inactive: [1] -0.11 | [2] 0.105 | epoxomicin 0.099 | [3] -0.036 | [4] 0.001 | [5] 0.069 | rosiglitazone 0.017 | [6] 0.027 | [7] -0.103 | saracatinib -0.103 | sotrastaurin -0.163 | alvocidib -0.023 | Tubastatin A 0.054 | [8] 0.056 | defactinib -0.085 | rucaparib 0.03 | [9] 0.025 | encorafenib 0.145 | [10] -0.035
active: volasertib -0.265

GLA (UniProt P06280)
Sequence of UniProt P06280 (P06280 whole entry, looked up): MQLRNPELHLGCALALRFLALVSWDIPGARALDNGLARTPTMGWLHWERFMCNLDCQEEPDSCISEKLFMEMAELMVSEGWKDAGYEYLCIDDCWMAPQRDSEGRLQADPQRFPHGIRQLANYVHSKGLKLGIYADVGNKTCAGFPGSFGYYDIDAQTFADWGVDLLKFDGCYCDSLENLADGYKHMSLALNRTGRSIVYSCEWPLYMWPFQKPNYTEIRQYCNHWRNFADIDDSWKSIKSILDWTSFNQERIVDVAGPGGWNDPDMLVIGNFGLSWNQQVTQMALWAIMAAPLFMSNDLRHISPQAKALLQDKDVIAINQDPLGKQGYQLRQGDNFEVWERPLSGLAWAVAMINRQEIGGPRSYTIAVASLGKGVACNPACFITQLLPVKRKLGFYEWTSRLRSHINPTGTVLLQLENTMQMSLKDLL
active: [1] -0.449 | volasertib -0.911 | [7] -0.535
inactive: [2] 0.002 | epoxomicin 0.026 | [3] 0.016 | [4] 0.03 | [5] -0.001 | rosiglitazone -0.07 | [6] 0.005 | saracatinib 0.056 | sotrastaurin -0.027 | alvocidib -0.008 | Tubastatin A -0.027 | [8] -0.02 | defactinib 0.008 | rucaparib 0.04 | [9] -0.043 | encorafenib -0.022 | [10] 0.059

GOLGB1 isoform 2 (UniProt Q14789)
Sequence of UniProt Q14789 (Q14789 whole entry, looked up): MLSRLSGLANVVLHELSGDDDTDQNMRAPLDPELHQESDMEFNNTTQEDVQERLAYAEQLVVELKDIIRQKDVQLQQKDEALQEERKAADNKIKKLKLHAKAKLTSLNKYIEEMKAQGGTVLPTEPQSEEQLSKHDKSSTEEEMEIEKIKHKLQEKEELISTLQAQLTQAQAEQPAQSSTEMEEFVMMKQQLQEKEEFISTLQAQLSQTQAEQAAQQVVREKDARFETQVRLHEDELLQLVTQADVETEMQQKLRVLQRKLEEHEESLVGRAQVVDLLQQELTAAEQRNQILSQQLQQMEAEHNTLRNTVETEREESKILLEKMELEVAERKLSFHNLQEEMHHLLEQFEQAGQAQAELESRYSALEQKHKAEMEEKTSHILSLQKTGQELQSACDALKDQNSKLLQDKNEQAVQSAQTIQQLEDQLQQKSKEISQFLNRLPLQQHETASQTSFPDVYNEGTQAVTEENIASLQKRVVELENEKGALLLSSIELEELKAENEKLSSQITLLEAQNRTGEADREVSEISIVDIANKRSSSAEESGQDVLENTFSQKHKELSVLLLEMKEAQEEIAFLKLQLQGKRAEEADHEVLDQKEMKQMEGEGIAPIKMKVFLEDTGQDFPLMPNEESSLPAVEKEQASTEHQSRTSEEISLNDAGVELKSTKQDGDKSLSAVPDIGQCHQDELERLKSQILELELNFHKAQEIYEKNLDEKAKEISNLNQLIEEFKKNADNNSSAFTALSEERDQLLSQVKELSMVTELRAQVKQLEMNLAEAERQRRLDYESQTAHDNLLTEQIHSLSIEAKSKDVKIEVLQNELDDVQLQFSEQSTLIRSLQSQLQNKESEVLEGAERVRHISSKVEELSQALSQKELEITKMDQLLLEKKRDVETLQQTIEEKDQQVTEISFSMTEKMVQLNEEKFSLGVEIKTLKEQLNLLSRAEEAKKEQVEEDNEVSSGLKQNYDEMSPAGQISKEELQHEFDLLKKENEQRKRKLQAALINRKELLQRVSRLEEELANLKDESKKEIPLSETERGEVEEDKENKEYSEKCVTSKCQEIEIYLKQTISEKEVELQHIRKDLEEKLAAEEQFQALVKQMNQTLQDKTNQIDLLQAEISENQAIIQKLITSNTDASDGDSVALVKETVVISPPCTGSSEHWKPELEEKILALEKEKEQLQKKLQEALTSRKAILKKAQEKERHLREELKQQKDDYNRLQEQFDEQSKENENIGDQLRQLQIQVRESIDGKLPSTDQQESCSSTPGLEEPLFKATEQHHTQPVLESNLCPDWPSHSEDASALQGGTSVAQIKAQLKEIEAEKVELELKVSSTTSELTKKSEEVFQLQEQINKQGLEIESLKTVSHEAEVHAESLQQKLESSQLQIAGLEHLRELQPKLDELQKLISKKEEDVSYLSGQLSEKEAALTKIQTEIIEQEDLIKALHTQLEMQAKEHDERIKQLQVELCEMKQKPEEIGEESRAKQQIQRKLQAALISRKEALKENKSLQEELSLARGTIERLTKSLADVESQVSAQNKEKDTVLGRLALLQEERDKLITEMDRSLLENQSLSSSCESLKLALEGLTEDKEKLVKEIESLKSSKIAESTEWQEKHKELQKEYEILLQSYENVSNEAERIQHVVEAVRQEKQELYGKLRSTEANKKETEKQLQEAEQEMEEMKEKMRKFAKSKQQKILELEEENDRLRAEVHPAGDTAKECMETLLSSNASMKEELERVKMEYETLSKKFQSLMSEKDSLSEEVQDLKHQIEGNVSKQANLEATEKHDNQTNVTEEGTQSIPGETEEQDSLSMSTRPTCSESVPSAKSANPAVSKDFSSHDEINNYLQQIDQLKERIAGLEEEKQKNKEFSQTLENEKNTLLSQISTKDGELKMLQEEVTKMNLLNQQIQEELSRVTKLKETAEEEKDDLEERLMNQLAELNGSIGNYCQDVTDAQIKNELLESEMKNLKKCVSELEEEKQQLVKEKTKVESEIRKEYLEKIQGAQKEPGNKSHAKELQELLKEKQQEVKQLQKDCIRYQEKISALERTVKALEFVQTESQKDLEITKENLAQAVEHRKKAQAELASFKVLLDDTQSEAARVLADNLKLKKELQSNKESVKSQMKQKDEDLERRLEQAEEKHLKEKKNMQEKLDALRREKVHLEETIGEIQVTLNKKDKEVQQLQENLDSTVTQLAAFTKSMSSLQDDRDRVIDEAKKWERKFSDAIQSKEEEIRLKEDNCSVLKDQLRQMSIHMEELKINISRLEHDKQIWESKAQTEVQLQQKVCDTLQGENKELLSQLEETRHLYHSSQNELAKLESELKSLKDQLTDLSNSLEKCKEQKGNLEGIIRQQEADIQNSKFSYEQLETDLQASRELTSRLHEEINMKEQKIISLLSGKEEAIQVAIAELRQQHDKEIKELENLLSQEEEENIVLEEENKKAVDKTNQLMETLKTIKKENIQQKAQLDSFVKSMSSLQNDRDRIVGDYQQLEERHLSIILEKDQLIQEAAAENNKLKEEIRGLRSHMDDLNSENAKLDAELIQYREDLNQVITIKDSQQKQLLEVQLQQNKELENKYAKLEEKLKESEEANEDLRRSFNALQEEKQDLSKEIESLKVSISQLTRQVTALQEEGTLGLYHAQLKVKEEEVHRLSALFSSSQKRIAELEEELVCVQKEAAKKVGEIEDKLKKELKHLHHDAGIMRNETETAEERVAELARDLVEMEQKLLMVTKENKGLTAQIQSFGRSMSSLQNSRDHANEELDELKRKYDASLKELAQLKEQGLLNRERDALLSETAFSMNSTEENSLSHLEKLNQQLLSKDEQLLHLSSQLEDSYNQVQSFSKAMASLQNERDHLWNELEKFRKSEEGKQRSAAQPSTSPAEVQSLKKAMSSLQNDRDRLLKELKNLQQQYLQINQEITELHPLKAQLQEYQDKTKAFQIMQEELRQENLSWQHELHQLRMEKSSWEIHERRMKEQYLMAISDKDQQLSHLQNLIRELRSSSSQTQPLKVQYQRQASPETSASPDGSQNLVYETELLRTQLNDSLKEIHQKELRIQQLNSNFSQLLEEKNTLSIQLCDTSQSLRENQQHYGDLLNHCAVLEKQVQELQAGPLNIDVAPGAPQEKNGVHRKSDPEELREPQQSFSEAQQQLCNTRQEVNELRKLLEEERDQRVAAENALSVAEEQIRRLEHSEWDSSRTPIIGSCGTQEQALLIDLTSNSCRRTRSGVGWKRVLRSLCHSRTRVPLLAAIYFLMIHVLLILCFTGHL
inactive: [1] 0.009 | volasertib -0.17 | [2] -0.052 | epoxomicin -0.185 | [3] 0.082 | [4] 0.05 | [5] -0.061 | rosiglitazone 0.004 | [6] 0.148 | [7] -0.009 | saracatinib -0.056 | sotrastaurin -0.121 | alvocidib 0.124 | Tubastatin A 0.029 | [8] 0.048 | defactinib 0 | rucaparib 0.02 | [9] -0.001 | encorafenib -0.04 | [10] 0.003

GLRX3 (UniProt O76003)
active: volasertib -0.331
inactive: [1] -0.164 | [2] 0.066 | epoxomicin 0.018 | [3] 0.027 | [4] -0.025 | [5] -0.011 | rosiglitazone 0.014 | [6] -0.03 | [7] -0.03 | saracatinib -0.017 | sotrastaurin -0.066 | alvocidib -0.071 | Tubastatin A 0.015 | [8] 0.053 | defactinib -0.091 | rucaparib -0.063 | [9] -0.023 | encorafenib 0.029 | [10] -0.03

GYG1 (UniProt P46976)
inactive: [1] 0.107 | volasertib 0.338 | [2] 0 | epoxomicin -0.104 | [3] 0.011 | [4] -0.045 | [5] 0.019 | rosiglitazone -0.045 | [6] 0.016 | [7] -0.011 | saracatinib -0.03 | sotrastaurin -0.425 | alvocidib -0.046 | Tubastatin A 0.033 | [8] 0.091 | defactinib -0.042 | rucaparib 0.062 | [9] 0.038 | encorafenib 0.083 | [10] 0.013

GLUL (UniProt P15104)
inactive: [1] 0.049 | volasertib 0.113 | [2] -0.041 | epoxomicin 0.081 | [3] 0.045 | [4] 0.014 | [5] -0.032 | rosiglitazone -0.022 | [6] -0.032 | [7] 0.017 | saracatinib 0.012 | sotrastaurin -0.058 | alvocidib 0.026 | Tubastatin A 0.048 | [8] 0.142 | defactinib 0.036 | rucaparib -0.039 | [9] -0.153 | encorafenib -0.02 | [10] 0.038

FDFT1 (UniProt P37268)
Sequence of UniProt P37268 (P37268 whole entry, looked up): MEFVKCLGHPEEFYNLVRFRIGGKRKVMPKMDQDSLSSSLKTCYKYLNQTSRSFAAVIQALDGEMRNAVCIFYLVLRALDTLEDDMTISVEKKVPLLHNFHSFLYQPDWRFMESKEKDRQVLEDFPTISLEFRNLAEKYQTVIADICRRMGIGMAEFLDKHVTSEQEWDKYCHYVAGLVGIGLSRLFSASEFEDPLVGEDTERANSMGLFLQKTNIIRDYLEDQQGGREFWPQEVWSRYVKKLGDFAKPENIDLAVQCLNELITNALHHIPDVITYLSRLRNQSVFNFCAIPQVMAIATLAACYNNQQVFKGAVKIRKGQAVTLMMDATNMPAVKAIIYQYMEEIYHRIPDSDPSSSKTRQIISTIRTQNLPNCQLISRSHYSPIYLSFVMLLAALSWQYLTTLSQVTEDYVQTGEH
inactive: [1] -0.067 | volasertib -0.151 | [2] -0.01 | epoxomicin 0.06 | [3] -0.017 | [4] -0.06 | [5] 0.003 | rosiglitazone -0.024 | [6] -0.059 | [7] 0.067 | saracatinib 0.071 | alvocidib -0.033 | Tubastatin A 0.012 | [8] -0.002 | defactinib -0.02 | rucaparib 0.004 | [9] -0.072 | encorafenib -0.032 | [10] -0.028
active: sotrastaurin 0.604
